Bioassay records (PubChem)
MARV entry inh – inhibitors of Marburg virus binding or cell entry. hit rate 1.8% among 300,000. Potency, µM (series often up to 37.8 µM), most hits filed as inhibitors. Marburg virus pseudotyped entry inhibition, cell reporter; calls by dose curve; tested in HEK293 cells
VACV mCherry inh – vaccinia inhibition (mCherry reporter). Vaccinia virus mCherry reporter infection, fluorescence. Potency, µM (titrated, usually from 36.5 µM), most hits filed as inhibitors. hit rate 0.63% among 310,000; calls by dose curve; tested in A549 cells; also: nearly all actives have a fitted effect of over 35% in size
LASV entry inh – blocks Lassa virus binding to or entry into cells; Lassa virus pseudotype entry inhibition, cell reporter; Potency, µM (series often up to 37.9 µM), most hits filed as inhibitors; hit rate 1.2% among 300,000; calls by dose curve; tested in HEK293 cells; also: nearly all actives have a fitted effect of over 50% in size
HCV inh – blocks hepatitis C virus. Huh7.5.1 HCVcc-Cre infection, luciferase reporter, 44 h. Potency, µM (doses to about 41.8 µM), hits mostly inhibitors. hit rate 3.4% among 340,000. AID 651820; active = well fitted inhibition curve with a large enough effect; inconclusive = small, poorly fitted or top-dose-only effect, or another doubt; inactive = no such curve, though single readings can be large or run the other way
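Compounds are dispensed onto cells plated 4 h earlier at 1,000 per well, with HCVcc-Cre virus (about 0.5 moi) added next. Following 44 h of culture, luminescent signal is measured for 15 sec after 15 min with substrate at room temperature.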
Vaccinia Venus – inhibitors of vaccinia virus (Venus reporter); Potency, µM (top dose mostly 36.5 µM), usual class: inhibitors; Vaccinia virus Venus reporter expression, fluorescence; hit rate 0.46% among 330,000; AID 720580; calls by dose curve; tested in A549 cells; also: nearly all actives have a fitted effect of over 30% in size
HCMV inh – blocks human cytomegalovirus replication; hit rate 4.5% among 410,000; activity change, negative = inhibition, % at 57.5 µM; AID 1259415; HFF cells, HCMV-luciferase reporter, 72 h; stronger effect = lower value; in the data active = activity change below about -60%; inconclusive = no clear call, values can overlap the other calls; inactive = above about -39%
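Steps: HFFs plated, 16 h 37C; compounds added; HCMV-luciferase added to MOI 1 PFU/cell; 72 h 37C; OneGlo reagent, 5 min room temperature; luminescence read, normalized to controls.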
Hits are given with their value; - = inactive; ? = inconclusive; . = not tested or not shown; ! = a repeat was not active; [ ] = another dose, or the depositor's remark. Shown are actives, neighbours in structure and some others; about 7.8% of the full set was active somewhere.

SMILES | MARV entry inh | VACV mCherry inh | LASV entry inh | HCV inh | Vaccinia Venus | HCMV inh
Cc1cc2c(cc1C)NC(c1nc3ccccc3[nH]1)C1=C(CC(C)(C)CC1=O)N2 (stereo not drawn) | - | - | - | - | - | -105
Cc1snc(SCc2ccc(Cl)cc2)c1C#N | . | . | . | - | . | -100
CCn1nnnc1Sc1nc(C)nc2scc(-c3ccccc3)c12 | . | - | . | . | - | .
N#Cc1c(/N=C/c2cccs2)sc2c1CCCCC2 | ? | - | ? | 10µM | - | -
O=C(Cn1c(=O)n(Cc2ccco2)c(=O)c2oc3ccccc3c21)Nc1ccc(F)c(Cl)c1 | . | - | - | . | - | -
Cc1ccc2[nH]nc(C(=O)N3CCOc4ccc(CN5CCc6sccc6C5)cc4C3)c2c1 | . | 13µM | . | . | - | .
Cc1ccc(S(=O)(=O)N2CCOCC2)cc1NC(=O)COC(=O)CNC(=O)c1ccc(Cl)cc1Cl | - | - | - | - | - | -68
COc1cccc(NC(=O)NC2(C(F)(F)F)Oc3ccccc3O2)c1 | 8.2µM | ? | - | ? | - | -
Clc1ccc(CN2CCCCCC2)cc1 | - | - | - | - | - | -
CCCC(NC(C)C(=O)N1C(C(=O)O)CC2CCCCC21)C(=O)OCC (stereo not drawn) | . | - | . | . | - | .
Cc1c(Cl)cccc1Nc1nc(N)nc(CN2CCc3ccccc3C2)n1 | - | ? | - | ? | - | -
Oc1ccc(N2CCN(Cc3ccc(OCCCN4CCCCC4)cc3)CC2)cc1 | 13µM | ? | - | - | - | -
CCC(NC(=O)Nc1nnc(C(F)(F)F)s1)(C(F)(F)F)C(F)(F)F | 2.5µM | 3.5µM | 7.1µM | 4.5µM | 2µM | -105
Cc1ccc(C(=O)Nc2nc(-c3nnn(-c4cccc(C(F)(F)F)c4)c3C)ns2)cc1 | . | - | - | . | - | -
COc1ccc(/C=N/n2c(SC)nnc2-c2ccccc2)c(OC)c1OC | 5.01µM | . | 3.55µM | ? | ? | ?
COc1cc(CC(NC(C)=O)C(=O)NC2CCN(S(=O)(=O)c3ccc(NC(C)=O)cc3)CC2)cc(OC)c1 (stereo not drawn) | - | - | . | - | - | -72
CC(C)C[C@H](NC(=O)c1nc[nH]c1C(=O)NCC(=O)OC(C)(C)C)C(=O)OCc1ccccc1 | . | ? | . | -[8.37 µM] | - | -
CC1CCC2(CC1)NC(=O)N(CC(=O)Nc1cccc(S(=O)(=O)N3CCCCC3)c1)C2=O (stereo not drawn) | . | . | . | 25µM | . | -
O=C(Nc1ccc(F)c(F)c1)c1cnn2c1NC(=C1CC1)C=C2C(F)(F)F | . | - | . | . | - | .
Cc1ccc2c(=O)cc(CSc3ncn[nH]3)[nH]c2c1C | . | - | - | . | - | -
Oc1ccc(-c2cccnc2)cc1CNC1CN2CCC1CC2 (stereo not drawn) | . | - | . | . | - | .
Cn1c(SCC(=O)N2CC(=O)Nc3ccccc32)nc2ccccc2c1=O | . | . | . | - | . | -
O=C(COC(=O)CCc1ccc(S(=O)(=O)N2CCOCC2)cc1)Nc1ccc(Cl)cn1 | 0.79µM! | - | - | - | - | -
CCC(CC)C(=O)Nc1nnc(SCc2cc(=O)c3ccccc3[nH]2)s1 | . | - | - | . | - | -
CC(=O)Nc1cccc(NC(=O)CSc2ccc(-c3ccccn3)nn2)c1 | - | ? | ? | ? | ? | ?
SMILES | MARV entry inh | VACV mCherry inh | LASV entry inh | HCV inh | Vaccinia Venus | HCMV inh
Cc1cccc2sc(N(CCCN(C)C)C(=O)c3ccc(C(=O)c4ccccc4)cc3)nc12 | ? | ? | - | ? | - | -72
Cc1ccc(C)c(N2CCN(C(=O)C3CCN(Cc4nc(-c5cccc(Cl)c5)oc4C)CC3)CC2)c1 | ? | ? | - | . | ? | -
CCN(CC)CCNc1ccc(CO)c2oc3cc(Cl)ccc3c(=O)c12 | . | ? | . | . | ? | -
CCOc1cc(/C=N/NC(=O)c2ccc(O)cc2)ccc1Oc1nc(Cl)ncc1F | . | . | . | - | . | -71
CC(=O)O[C@@H]1N=C(c2ccccc2)c2ccccc2NC1=O | - | . | . | . | . | .
Cc1nc2ncccn2c1-c1csc(Nc2ccccc2)n1 | ? | - | - | 11µM | ? | -
COc1ccc(C(=O)N/N=C/c2ccc(OC)c(OS(=O)(=O)c3ccccc3)c2)cc1 | ? | ? | ? | 10µM | - | ?
Cc1ccc2[nH]c(=O)c3cc(C(=O)N4CCN(c5ccccc5)CC4)sc3c2c1 | ? | - | - | . | - | -
Cc1ccc(Sc2ncccc2COC(=O)Nc2c(C)cccc2C)cc1 | - | . | 2.8µM | ? | ? | -
COc1ccc(C(=O)NC2CCCCCC2)cc1S(=O)(=O)N1CCCc2ccccc21 | ? | - | 7.1µM | ? | - | -62
Cc1cccc(CNc2cc(-c3cccc(C#N)c3)ncn2)c1 | . | - | . | . | - | .
O/N=C(\c1ccccn1)C1CC1c1ccccc1 (stereo not drawn) | - | ? | ? | - | - | -79.4
Cc1ccc(S(=O)(=O)N(C)c2ccc(OCC(=O)Nc3ccc(S(C)(=O)=O)cc3)cc2)cc1 | - | - | ? | ? | - | -
O=C(COc1ccc(Cl)cc1Cl)NNC(=S)Nc1ccc(F)cc1 | - | . | - | - | . | -103
COCCCn1c(SCC(=O)Nc2ccc(F)cc2)nc2c(sc3ccccc32)c1=O | . | - | - | . | - | -
Cc1cc(C)c(NC(=O)CN2C(=O)C3(SCC(=O)N3c3ccc(F)cc3)c3ccccc32)c(C)c1 (stereo not drawn) | . | - | - | . | - | -
COc1ccc(-c2csc(C(C)(O)c3cccnc3)n2)cn1 (stereo not drawn) | . | - | . | . | - | -
COc1ccc(-c2csc(C(C)(O)c3cccc(OC)c3)n2)cc1 (stereo not drawn) | . | ? | . | . | - | -65
Cn1nnnc1Sc1ncnc2scc(-c3ccc(C(F)(F)F)cc3)c12 | . | . | . | . | . | -99.1
COc1ccc2c(c1)-c1nc(-n3ncc(C(=O)N(C)CCO)c3C3CC3)ncc1CC2 | . | - | . | . | - | .
Fc1ccc2nc(-c3ccccc3)ccc2c1 | . | - | . | . | - | -
Cc1ccc(-n2ncc(C(=O)Nc3ccc4c(c3)OCO4)c2C2CCN(C(=O)OC(C)(C)C)CC2)c(C)c1 | . | - | ? | . | - | -
Cc1ccccc1Nc1ncnc2c1cnn2-c1ccccc1 | . | - | . | 11.2µM | - | -
CC1CCN(C(=O)c2[nH]cnc2C(=O)N[C@@H](C)C(=O)OCc2ccccc2)CC1 | . | - | . | 3.5µM | - | -
CCOC(=O)c1c(C)[nH]c(C)c1S(=O)(=O)N1CCC(C(=O)N2CCN(c3cccc(C)c3)C(C)C2)CC1 (stereo not drawn) | . | ? | - | . | ? | -95
COc1ccc(NC(=S)Nc2cccc([N+](=O)[O-])c2)cc1 | ? | . | - | - | . | -96.3
